Only some compounds are listed: those with a hit (about 8.7% of all), similar ones and a draw of the others.
G9a block – qHTS Assay for Inhibitors of Histone Lysine Methyltransferase G9a. Potency, µM (titrated, usually from 102 µM), for inactives: at the top dose activity, negative = inhibition, actives largely listed as inhibitors. hit rate 8.8% among 350,000. G9a H3K9 monomethylation, AlphaScreen, 2 h; further: on the % scale 0 is the no-effect control and ±100 the full control effect; nearly all actives have a fitted effect of over 75% in size
Target sequence (Q96KQ7 913-1193 limits assumed): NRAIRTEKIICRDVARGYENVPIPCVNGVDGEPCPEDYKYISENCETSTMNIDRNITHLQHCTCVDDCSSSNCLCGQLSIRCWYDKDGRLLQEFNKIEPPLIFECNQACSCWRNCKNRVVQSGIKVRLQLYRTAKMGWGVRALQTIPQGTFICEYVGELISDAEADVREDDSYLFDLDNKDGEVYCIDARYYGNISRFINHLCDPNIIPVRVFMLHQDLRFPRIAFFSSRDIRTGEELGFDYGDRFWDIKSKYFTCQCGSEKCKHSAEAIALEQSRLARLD
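G9a (20 nM) was preincubated 15 min with compound, then reacted 2 h at room temperature with 500 nM biotin-H3K9 peptide and 20 µM SAM. Monomethyl-H3K9 detected by AlphaScreen using anti-H3K9me1 antibody.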
HP1b binding inh – HTS for Inhibitors of HP1-beta Chromodomain Interactions with Methylated Histone Tails | Chromobox protein homolog 1 (Homo sapiens), P83916 | AlphaScreen HP1-beta / biotin-H3K9me3 peptide binding | Potency, µM (highest dose often 114 µM), for inactives: at the top dose activity change, negative = inhibition, most hits filed as inhibitors | hit rate 0.56% among 390,000 | AID 540317, 2011; further: nearly all actives have a fitted effect of over 70% in size
Target sequence (P83916 whole entry, looked up): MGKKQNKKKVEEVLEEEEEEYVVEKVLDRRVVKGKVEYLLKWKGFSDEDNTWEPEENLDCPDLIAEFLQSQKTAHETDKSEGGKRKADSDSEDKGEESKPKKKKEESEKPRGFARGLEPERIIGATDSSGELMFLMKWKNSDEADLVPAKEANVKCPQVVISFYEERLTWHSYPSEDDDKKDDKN
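AlphaScreen: HP1-beta (50 nM) preformed 30 min with biotin-H3(1-18)K9me3 peptide (50 nM) in PBS pH 7.4, 0.01% Tween-20. Compound added for 30 min at RT, then streptavidin donor/nickel chelate acceptor beads (10 ug/mL) for 30 min.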
BAZ2B inh – qHTS Assay for Inhibitors of BAZ2B; Bromodomain adjacent to zinc finger domain protein 2B (Homo sapiens), Q9UIF8; AlphaScreen BAZ2B-H3K14Ac peptide displacement; Potency, µM (doses to about 114 µM), for inactives: at the top dose activity change, negative = inhibition, most hits filed as inhibitors; hit rate 4.4% among 360,000; AID 504333, 2011; further: on the % scale 0 is the no-effect control and ±100 the full control effect; nearly all actives have a fitted effect of over 60% in size
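AlphaScreen luminescence quantifies BAZ2B engagement of H3K14Ac peptide; the protein and biotinylated peptide are both at 50 nM final, buffer PBS pH 7.4 with 0.01% Tween-20, all steps at room temperature.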
ALOX12 inh – Primary qHTS assay for inhibitors of human arachidonate 12S-lipoxygenase (ALOX12): Round 2; purified 12hLO, xylenol orange hydroperoxide absorbance; AID 1671190, 2021; hit rate 1.1% among 580,000; Potency, µM (series often up to 108 µM), for inactives: at the top dose activity change, negative = inhibition, hits mostly inhibitors; further: on the % scale 0 is the no-effect control and ±100 the full control effect
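Hydroperoxide product was detected by ferrous iron/xylenol orange as the 573 to 405 nm absorbance ratio. Arachidonic acid at 40 uM (final) was turned over for 30 min at room temperature by 150 nM human 12hLO, pH 7.0 Hepes buffer, after 15 min compound preincubation.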
Sfp inh – qHTS Assay for Inhibitors of Bacillus subtilis Sfp phosphopantetheinyl transferase (PPTase); Biochemical Sfp PPTase activity, qHTS; Potency, µM, for the others: largest response in the series, negative = inhibition, most hits filed as inhibitors; hit rate 3.5% among 310,000; AID 1490, 2009;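 further: the enzyme is Sfp with the accession as filed and its product quenches rhodamine fluorescence; 0% = enzyme reaction without inhibitor and -100% = no enzyme wells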
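Fluorescence-quenching assay: 15 nM Sfp-PPTase preincubated 15 min at room temperature with compound, then 5 uM rhodamine-CoA and 12.5 uM BHQ-2-labelled YbbR peptide added. Fluorescence (ex 525/em 598 nm) read at start and after 30 min; difference gives rate.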
JMJD2A Tudor inh – qHTS Assay for Inhibitors of JMJD2A-Tudor Domain; AlphaScreen JMJD2A-Tudor / H3K4me3 peptide binding; hit rate 4.4% among 390,000; Potency, µM (doses to about 114 µM), for the others: at the top dose activity change, negative = inhibition, most hits filed as inhibitors; Lysine-specific demethylase 4A (Homo sapiens), O75164; further: on the % scale 0 is the no-effect control and ±100 the full control effect; nearly all actives have a fitted effect of over 50% in size
An asterisk follows results filed as active; u = inconclusive; x = no result given; ! = not active in a repeat; [ ] = remark or other dose. The call rests on the fitted dose curve; in most records, active means well fitted curve in the direction sought with a large enough effect; inconclusive means small, poorly fitted or top-dose-only effect, or another doubt; inactive means no such curve, though single readings can be large; an effect the other way counts as inactive or inconclusive. Potency means the concentration at half of the fitted maximal effect.

SMILES | G9a block | HP1b binding inh | BAZ2B inh | ALOX12 inh | Sfp inh | JMJD2A Tudor inh
CCCNc1ncc2c(=O)[nH][nH]c(=O)c2n1 | x | 3% | x | -2% | x | 20µM*
O=C(CN1CCOCC1)NC1C2CC3CC(C2)CC1C3 (stereo unspecified) | -4%[2.33 µM] | 34% | 7% | 0%[57.4 µM] | -9% | -3%
COc1ccc(C(=S)N2CCCCC2)cc1Br | -33% | -17% | -25% | -14% | 20% | u
Cc1ncc(C(O)c2ccc(N(C)C)cc2)n1Cc1ccccc1 (stereo unspecified) | x | x | x | 0% | x | x
Cc1ccc(/C=N/NC(=O)c2cccc(S(=O)(=O)Nc3ccccc3Cl)c2)s1 | 50µM* | -2% | 4% | -17% | 0% | u
N#Cc1nc(-c2cccc3ccccc23)oc1NCc1ccc2c(c1)OCO2 | x | x | x | 32µM* | x | x
NCCCCCC(N)(C(=O)O)c1ccccc1 (stereo unspecified) | x | x | x | -17% | x | x
O=C1CC2CCN(Cc3nc4ccccc4s3)CC2CCN1 (stereo unspecified) | x | x | x | 4%[6.33 µM] | x | x
N#Cc1cccnc1NCCNc1cnc2ccccc2n1 | x | x | x | -3% | x | x
O=C1CC2CCCN2C=C1I (stereo unspecified) | x | 23% | x | u | x | 18µM*
Cc1ccc(NS(=O)(=O)c2ccc(N/N=C/c3ccccc3)c([N+](=O)[O-])c2)c(C)c1 | x | x | x | 28% | x | x
CC1CC(C)(C)NC(=S)N1CC(=O)NCc1ccccc1Cl (stereo unspecified) | u | 38% | 7% | -12% | 7% | 3%
CCOC(=O)N1CCN(C(=O)c2cc3c(=O)n4ccccc4nc3s2)CC1 | 38% | 45% | -1% | 0% | 15% | -1%
CN(C)S(=O)(=O)c1ccc2c(c1)/C(=C/c1cc3c([nH]1)CCCC3)C(=O)N2 | 11µM*! | 29% | 2% | -15% | x | -30%
CC(C)NC(=O)C1CCN(Cc2cccc(OCc3ccccc3)c2)CC1 | x | x | x | -52% | x | x
CCC(C)Sc1cc(-c2nc3ccc(Cl)cn3c2NC2CCCCC2)ccc1OC (stereo unspecified) | x | 12% | x | 40µM*! | x | u
O=C(Cn1nc(-c2ccccc2)c2ccccc2c1=O)NCC1CCCO1 (stereo unspecified) | -6% | 55% | 5% | -10% | 0% | 11%
CCCCCC1=CCC/C1=N\NC(=O)C(N)=O | x | x | x | -20% | x | x
O=C(Cn1nc2n(c1=O)CCCC2)NCc1ccc(F)cc1 | x | x | x | 21% | x | x
O=C(O)CN1C(=O)/C(=C\c2cc(Br)ccc2OCc2ccccc2F)SC1=S | 40µM* | -11% | 56µM* | u | -19% | 50µM*
Cc1ccc2[nH]c3c(c2c1)CN(C(=O)CN1c2ccc(F)cc2CCC1C)CC3 (stereo unspecified) | 32µM* | u | 40µM* | u | 6% | 45µM*
COCCNc1ccc2cc(S(=O)(=O)N3CCCCC3)ccc2n1 | -2%[59 µM] | 37% | 2% | u | x | 6%
CCCn1nc([N+](=O)[O-])c(C(C#N)c2nc3ccccc3o2)c(Cl)c1=O (stereo unspecified) | 10µM* | u | 20µM* | 40µM* | -17% | 56µM*
NC(=S)N/N=C/c1c[nH]c2ccccc12 | x | -14% | u | -22% | 79µM* | u
Cc1cc(=O)[nH]c(SCc2nnc(-c3ccccc3)o2)n1 | 7.9µM* | 31% | 2% | -3% | 12% | -4%
SMILES | G9a block | HP1b binding inh | BAZ2B inh | ALOX12 inh | Sfp inh | JMJD2A Tudor inh
C[C@]1(OC(=O)/C=C/c2ccccc2)C[C@@H](O)[C@]2(O)C=CO[C@@H](O[C@@H]3O[C@H](CO)[C@@H](O)[C@H](O)[C@H]3O)[C@@H]21 | 18µM* | 54% | 4% | -1% | x | -8%
O=C(CSc1ncccn1)N/N=C/c1cccc([N+](=O)[O-])c1 | 3%[59 µM] | 27% | 1% | -12% | 14% | 1%
N#Cc1ccc2sn(-c3ccccc3)c(=O)c2c1 | x | x | x | 0.35µM* | x | x
COc1ccc(C(=O)Oc2c(Sc3ccccc3)c(C)nn2-c2ccccc2)cc1OC | u | 59% | -3% | -19% | x | -3%
CN(C)S(=O)(=O)c1cccc(COC(=O)c2cc([N+](=O)[O-])ccc2N2CCOCC2)c1 | 56µM* | -1% | -3% | -1% | x | -25%
CCN(CC)c1ccc(-c2nnc(SC(C)C(=O)NC3CCCCCC3)o2)cc1 (stereo unspecified) | x | x | x | -56% | x | x
Cc1[nH]n(-c2ccccc2)c(=O)c1C(c1cccc([N+](=O)[O-])c1)c1c(C)[nH]n(-c2ccccc2)c1=O | 35µM* | -28% | 28µM* | -30% | -12% | u
CN(c1ccccc1)S(=O)(=O)c1ccccc1C(=O)OCn1nnc2ccccc2c1=O | x | x | x | 4% | x | x
COc1ccc(S(=O)(=O)Nc2nc3ccccc3nc2Nc2cc(C)ccc2C)cc1 | x | x | x | 2% | x | x
CC(C=O)Cc1ccc(C(C)C)cc1 (stereo unspecified) | x | x | x | 11%[176 µM] | x | x
O=[N+]([O-])c1cc([N+](=O)[O-])c(Oc2ccc(Br)cc2Br)cc1NN1CCCCC1 | 16µM* | u | u | -20% | 5% | 10µM*
CC1C=CC=CC=CC=CC=CC=CC=CC(OC2OC(C)C(O)C(N)C2O)CC2OC(O)(CC(O)CC(O)C(O)CCC(O)CC(O)CC(=O)OC(C)C(C)C1O)CC(O)C2C(=O)O (stereo unspecified) | x | 13% | x | x | x | 11µM*
Cn1nc(C(=O)Nc2ncc(Cc3ccc(Cl)cc3)s2)ccc1=O | x | x | x | 33% | x | x
O=C1NC(=S)S/C1=C/c1ccc(OC(=O)c2ccco2)cc1 | -3% | -7% | 79µM* | u | -3% | u
Cc1cc(C)c2oc(-c3ccc(C)c(NC(=O)/C=C/c4ccco4)c3)nc2c1 | 10µM* | u | u | 50µM* | x | 56µM*
COc1ccc(CN(C)Cc2cc(=O)oc3cc(C)c(C(C)C)cc23)cc1OC | 89µM* | 56% | -13% | u | u | -11%
CC(C)CCn1c(N2CCN(Cc3ccccc3Cl)CC2)nc2c1c(=O)[nH]c(=O)n2C | x | x | x | -3% | x | x
COc1ccc2c(c1)O[C@H](c1ccc3c(c1)OCO3)[C@@H](OC(=O)Nc1cc(OC)c(OC)c(OC)c1)C2=O | 50µM* | x | u | x | 10% | x
COc1ccccc1NS(=O)(=O)c1cc(NC(=O)C2CCC2)ccc1N1CCCCC1 | 3.5µM* | -32% | -26% | -25% | 8.9µM* | u

From PubChem BioAssay
